Assay [1] is described as follows: qHTS assay to identify small molecule antagonists of the estrogen related receptor (ERR) signaling pathway from Tox21 library - cell viability counter screen (AID 1224834). Also: nearly all actives have a fitted effect of over 30% in size. Summed up:
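In this quantitative HTS format, ERR cells receive compounds in DMSO and are incubated for 17.5 h at 37 C. Live-cell protease activity is then detected with CellTiter-Fluor.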
In general terms: In qHTS, concentration-response curves come from the screen itself.

Assay [2] addresses Luciferin 4-monooxygenase (Photinus pyralis) (UniProt P08659). Briefly: qHTS assay to identify small molecule inhibitors of firefly luciferase (AID 1224835). Also: nearly all actives have a fitted effect of over 25% in size. Also: potency is read from the fitted curve at half-maximal effect. Summed up:
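Quantitative HTS format; KM concentrations of both substrates. Purified P. pyralis FLuc activity quantified from luminescence images.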

Assay [3] is described as follows: qHTS assay to identify small molecule agonists of the constitutive androstane receptor (CAR) signaling pathway - cell viability counter screen (AID 1224836). Also: series mostly up to about 92 µM; nearly all actives have a fitted effect of over 45% in size. Summed up:
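HepG2 cells stably carrying hCAR and a CYP2B6-2.2kb reporter were plated 4 h, then given compounds at 15 concentrations plus PK11195 (final 0.75 uM). After 23 h at 37 C, viability was read by CellTiter-Fluor fluorescence.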

Assay [4] in a line: qHTS assay to identify small molecule antagonists of the constitutive androstane receptor (CAR) signaling pathway - cell viability counter screen (AID 1224837). Also: series mostly up to about 92 µM; nearly all actives have a fitted effect of over 45% in size. Summed up:
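In quantitative HTS format, compounds at 15 concentrations were applied to HepG2 cells double-transfected with hCAR and CYP2B6-2.2kb under 50 nM CITCO stimulation; live-cell protease activity was read after 23 hr via CellTiter-Fluor.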

Assay [5] has as its target Nuclear receptor subfamily 1 group I member 3 (Homo sapiens) (UniProt Q14994). Nature of the assay: qHTS assay to identify small molecule antagonists of the constitutive androstane receptor (CAR) signaling pathway (AID 1224838). Also: nearly all actives have a fitted effect of over 40% in size. Summed up:
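CITCO-stimulated (50 nM final) HepG2 cells stably transfected with hCAR and CYP2B6-2.2kb luciferase were exposed to compounds at 15 concentrations for 24 h at 37 C/5% CO2. A luciferase reagent was added and luminescence recorded after 30 min.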

Assay [6] has the same target. Briefly: qHTS assay to identify small molecule agonists of the constitutive androstane receptor (CAR) signaling pathway (AID 1224839). Also: nearly all actives have a fitted effect of over 15% in size. Also: potency is read from the fitted curve at half-maximal effect.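 As to activation: HepG2 cells stably carrying human CAR and a CYP2B6 luciferase reporter; series mostly up to about 92 µM.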 Summed up:
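HepG2 cells stably expressing hCAR and a CYP2B6-2.2kb luciferase reporter were treated with compounds at 15 concentrations plus 0.75 uM PK11195 (final) for 24 h at 37 C; luminescence was read after ONE-Glo addition.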

The nature of assay [7]: qHTS assay to identify small molecule antagonists of the estrogen related receptor signaling pathway with the pleiotropic PPARgamma coactivator (PGC) from Tox21 10K library - cell viability counter screen (AID 1224840; active = well fitted cell-killing curve with a large enough effect in the repeat runs, not every such curve was filed as active; also: nearly all actives have a fitted effect of over 40% in size). Summed up: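 Viability counter screen, PGC/ERR cells: 17.5 h compound exposure at 37 C, CellTiter-Fluor fluorescence endpoint.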
Assay [8] deals with Thyrotropin receptor (Homo sapiens) (UniProt P16473). Briefly: qHTS assay to identify small molecule agonists of the thyroid stimulating hormone receptor (TSHR) signaling pathway (AID 1224843; calls by dose curve; also: nearly all actives have a fitted effect of over 45% in size; also: potency is read from the fitted curve at half-maximal effect). Summed up: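 Compounds are titrated over 15 concentrations, in triplicate, onto TSHR-HEK293 cells seeded at 800/well. Plates sit 30 min at room temperature before cAMP-d2 and anti-cAMP cryptate are added; signal is read after a further hour.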

Assay [9] is described as follows: qHTS assay to identify small molecule agonists of H2AX (AID 1224845; active = well fitted activation curve with a large enough effect in the signal ratio in the repeat runs, not every such curve was filed as active; the % refers to the signal ratio). Summed up:
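Wild-type CHO-K1 cells plated overnight, then exposed 3 hr at 37C to compounds at 15 concentrations (0.76% DMSO). Lysed, then HTRF anti-pH2AX(S139)-cryptate/anti-H2AX-d2 detection after 24 hr at room temperature; emissions 665 and 620 nm.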

A short description of assay [10]: qHTS assay to identify small molecule agonists of the hypoxia (HIF-1) signaling pathway (AID 1224846; active = well fitted activation curve with a large enough effect in the signal ratio in the repeat runs, not every such curve was filed as active; the % refers to the signal ratio). Summed up: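 In ME-180 cells bearing an HRE-bla construct, 17 h treatment with DMSO-dissolved compounds at 37C was followed by CCF4-AM loading to quantify reporter induction.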
Assay [11] is described as follows: qHTS assay to identify small molecule agonists of H2AX - cell viability counter screen (AID 1224847; calls by dose curve; also: top concentration of the series differs between compounds; nearly all actives have a fitted effect of over 30% in size). Summed up: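 Wild-type CHO-K1 cells (10% FBS medium) were plated overnight at 37C, exposed to compounds at 15 concentrations for 3 hr at 37C (0.76% DMSO final), and viability was read as CellTiter-Glo luminescence after 30 min at room temperature.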
Assay [12] can be described thus: qHTS RealTime-Glo MT Cell Viability Assay in HepG2 cells - 24 hour (AID 1224867). Also: nearly all actives have a fitted effect of over 50% in size. Summed up:
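Compound treatment began 5 h after plating HepG2 cells (600/well) with NanoLuc luciferase and prosubstrate. Plates stayed at 37 C for 40 h; luminescence was captured at six time points, 0 h through 40 h.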

A short description of assay [13]: qHTS RealTime-Glo MT Cell Viability Assay in HEK293 cells - 32 hour (AID 1224868). Also: nearly all actives have a fitted effect of over 50% in size. Also: potency is read from the fitted curve at half-maximal effect. Summed up: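 Quantitative high-throughput screen of the Tox21 10K library in HEK293: cells and RealTime-Glo reagents plated together, compound added at 5 h, luminescence monitored through 40 h at 37 C.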
A short description of assay [14]: A CellTox Green Cytotoxicity Assay to monitor cytotoxicity in HEK293 cells - 0 hour (AID 1224869). Also: nearly all actives have a fitted effect of over 50% in size. Also: potency is read from the fitted curve at half-maximal effect. Summed up: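 Homogeneous no-lysis format: HEK293 cell suspension mixed with CellTox Green reagent, seeded, incubated 5 h at 37 C/5% CO2, then dosed by pintool with compound in DMSO.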
A short description of assay [15]: qHTS assay to identify small molecule agonists of the hypoxia (HIF-1) signaling pathway - cell viability counter screen (AID 1224844; calls by dose curve; also: nearly all actives have a fitted effect of over 50% in size). Summed up:
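Same wells as the HIF-1 reporter screen; ME-180 cells carrying HRE-bla, 17 hr treatment at 37C; CellTiter-Glo luminescence read after 30 min at room temperature.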

Several values for one entry are separate records, joined by “and”; a condition that tells them apart may be missing. Equal values may be shown once. Records with an inconclusive call do not appear. A structure can be active in one record and inactive in another. Activity calls are given as the source filed them. Unless noted, calls follow the shape of the dose curve; as a rule, active = well fitted curve in the direction sought with a large enough effect in the repeat runs; inconclusive = weak or mixed curves; inactive = no such curve, though single readings can be large; an effect the other way counts as inactive or inconclusive.

Luciferin 4-monooxygenase (Photinus pyralis), sequence (P08659 whole entry, looked up): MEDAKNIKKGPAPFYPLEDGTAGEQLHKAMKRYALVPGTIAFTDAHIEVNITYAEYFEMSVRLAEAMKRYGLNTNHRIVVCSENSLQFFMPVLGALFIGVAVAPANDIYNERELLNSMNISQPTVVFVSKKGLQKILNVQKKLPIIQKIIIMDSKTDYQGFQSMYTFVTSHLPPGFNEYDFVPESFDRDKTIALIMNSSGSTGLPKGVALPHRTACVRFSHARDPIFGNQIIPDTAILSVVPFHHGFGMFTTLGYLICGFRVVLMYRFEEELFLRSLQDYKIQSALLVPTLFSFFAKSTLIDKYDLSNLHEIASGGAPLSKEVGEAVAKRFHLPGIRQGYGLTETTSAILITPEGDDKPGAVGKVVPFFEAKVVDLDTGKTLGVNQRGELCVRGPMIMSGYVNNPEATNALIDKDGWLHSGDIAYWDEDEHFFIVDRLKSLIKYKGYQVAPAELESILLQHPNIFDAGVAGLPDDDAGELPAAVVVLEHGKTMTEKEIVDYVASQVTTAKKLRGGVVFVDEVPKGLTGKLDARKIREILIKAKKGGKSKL
Nuclear receptor subfamily 1 group I member 3 (Homo sapiens), sequence (Q14994 whole entry, looked up): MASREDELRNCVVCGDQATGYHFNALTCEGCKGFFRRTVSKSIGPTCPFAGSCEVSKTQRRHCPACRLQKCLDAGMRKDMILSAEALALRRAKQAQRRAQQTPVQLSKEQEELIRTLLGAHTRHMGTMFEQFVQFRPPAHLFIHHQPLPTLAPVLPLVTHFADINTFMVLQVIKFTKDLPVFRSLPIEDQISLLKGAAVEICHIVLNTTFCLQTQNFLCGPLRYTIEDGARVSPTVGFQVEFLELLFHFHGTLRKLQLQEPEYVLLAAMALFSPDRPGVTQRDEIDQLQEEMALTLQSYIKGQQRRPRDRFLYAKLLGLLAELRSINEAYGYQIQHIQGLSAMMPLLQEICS
Thyrotropin receptor (Homo sapiens), sequence (P16473 whole entry, looked up): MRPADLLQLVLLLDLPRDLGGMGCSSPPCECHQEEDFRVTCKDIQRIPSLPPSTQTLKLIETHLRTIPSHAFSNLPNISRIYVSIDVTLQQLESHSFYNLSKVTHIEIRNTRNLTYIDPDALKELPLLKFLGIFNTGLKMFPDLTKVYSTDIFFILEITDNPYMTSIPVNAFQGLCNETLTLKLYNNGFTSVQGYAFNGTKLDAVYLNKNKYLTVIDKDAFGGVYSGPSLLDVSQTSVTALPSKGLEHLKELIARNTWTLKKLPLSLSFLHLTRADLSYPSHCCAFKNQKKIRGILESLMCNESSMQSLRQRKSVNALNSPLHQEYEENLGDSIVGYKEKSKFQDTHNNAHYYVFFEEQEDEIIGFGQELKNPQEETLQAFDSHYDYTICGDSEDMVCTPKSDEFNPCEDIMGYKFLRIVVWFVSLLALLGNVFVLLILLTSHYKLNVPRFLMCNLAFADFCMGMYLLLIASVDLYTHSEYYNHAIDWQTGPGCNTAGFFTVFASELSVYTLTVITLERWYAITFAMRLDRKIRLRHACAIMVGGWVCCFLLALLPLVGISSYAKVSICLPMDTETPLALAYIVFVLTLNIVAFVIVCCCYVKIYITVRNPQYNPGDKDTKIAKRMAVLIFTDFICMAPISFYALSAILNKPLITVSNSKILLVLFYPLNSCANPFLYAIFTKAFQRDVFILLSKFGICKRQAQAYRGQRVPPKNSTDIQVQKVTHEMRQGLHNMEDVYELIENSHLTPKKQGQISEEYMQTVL

As for `CN(C)Cc1cc(CN(C)C)c(O)c(CN(C)C)c1`, the Potency result in [1], in assay [2], in assay [3], in [4], in assay [5] and in [6] was “inactive” each time. In addition, the Potency result in assay [7], in assay [8], in [9], in assay [11], in [13] and in assay [14] was “inactive” in each case. For the same compound, the call in [10] and in assay [12] was inactive.

For `C=CC(=O)NC(C)(C)CS(=O)(=O)O`, the Potency result in [1], in assay [2], in [3], in [4], in [5] and in [6] was “inactive” in each case. Moreover, the Potency result in [7], in assay [8], in [9], in assay [11] and in assay [13] was “inactive” in each case. The outcome in assay [10] and in assay [12] was inactive. Also, the Potency entry in assay [14] is “inactive and 43.6 µM (active)”.

`COc1ccc(C(=O)c2ccccc2)c(O)c1`: the Potency entry in assay [1], in assay [3], in assay [4], in assay [5], in assay [7] and in assay [8] was “inactive” in each case. Further, the Potency result in assay [9], in assay [11] and in [14] was “inactive” in each case. Besides, the Potency was 31.2 µM (active) and 35.6 µM (active) and 30.9 µM (active) in assay [2]; 47.8 µM (active) and 48.6 µM (active) in assay [6]; “inactive and 9.77 µM (active)” in assay [13]. Further, the result in assay [10] and in assay [12] was inactive.

Consider `CCN1CCCC1=O`, for which the Potency result in [1], in assay [2], in assay [3], in [4], in [5] and in [6] was “inactive” in each case. In addition, the Potency entry in [7], in [8], in assay [9], in assay [11], in assay [13] and in [14] was “inactive” throughout. Moreover, the result in assay [10] and in assay [12] was inactive.

On to `CC(C)(C)CC(C)(C)c1ccc(O)c(-n2nc3ccccc3n2)c1`, for which the Potency entry in assay [1], in assay [2], in assay [3], in assay [4], in assay [5] and in assay [7] was “inactive” in each case. The Potency entry in assay [15], in [9], in assay [11] and in [14] was “inactive” throughout. For the same compound, the Potency in [6] is 27.7 µM (active) and inactive; in [8], 27.7 µM (active) and 15.4 µM (active); in assay [13], 49.7 µM (active) and inactive. In addition, the result in assay [10] and in [12] was inactive.

As to `CCCCOCCOCCSC#N`, the Potency result in assay [1], in assay [2], in assay [3], in [4], in assay [5] and in [6] was “inactive” in each case. Besides, the Potency result in [7], in [8], in assay [15], in assay [9], in [11] and in assay [13] was “inactive” in each case. Besides, in assay [14], the Potency result is “inactive”. The result in assay [10] and in [12] was inactive.

In the case of `O=C1OC(c2ccc(O)cc2)(c2ccc(O)cc2)c2ccccc21`, the Potency entry in assay [1], in [2], in assay [3], in assay [4], in [5] and in assay [7] was “inactive” in each case. Besides, the Potency result in assay [8], in assay [15], in [9], in [11], in assay [13] and in [14] was “inactive” throughout. Further, the Potency in assay [6] is 60.7 µM (active) and 8.63 µM (active) and 4.73 µM (active). In addition, in assay [12], the call was inactive.

For the compound `COc1cc(O)c(C(=O)c2ccccc2)cc1S(=O)(=O)O`, the Potency entry in assay [1], in assay [2], in assay [3], in assay [4], in assay [5] and in assay [6] was “inactive” in each case. Further, the Potency result in assay [7], in assay [8], in [15], in assay [9], in assay [11] and in assay [13] was “inactive” throughout. Also, the Potency result in assay [14] was “inactive”. Besides, the call in assay [10] and in assay [12] was inactive.

On to `CC(O)COc1ccccc1` (centres undefined), for which the Potency entry in assay [1], in assay [2], in assay [3], in assay [4], in [5] and in [6] was “inactive” each time. Besides, the Potency entry in assay [7], in assay [8], in assay [9], in assay [11], in [13] and in [14] was “inactive” throughout. In addition, the compound was classed as inactive in assay [10] and in [12].

The values are drawn from PubChem BioAssay (Tox21).
